# Several values for one entry are separate records, joined by “and”; a condition that tells them apart may be missing. Identical values can stand only once. A structure can be active in one record and inactive in another. Activity calls are given as the source filed them. Cut-off read from the data, not from the text of the source, unless noted: active = inhibition above about 80%; inactive = the rest.
# Experiments:
# [1] = kinase inhibitors against Plasmodium liver-stage infection, cell-based, known kinase inhibitor set, luminescence, hepatoma host viability (AID 624392; call rule not given here;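 note: infected cells incubated roughly two days before readout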); settings: Plasmodium liver stage in hepatoma cells, luciferase luminescence, concentration not given here; liver cell % of control: measured here: host liver cell viability; parasite % of control: stronger effect = lower value
# [2] = LFS_MB_1R medulloblastoma cell growth inhibition, synergistic combos for chromothripsis tumors, cisplatin or BGB combos (AID 1671452); settings: LFS_MB_1R medulloblastoma cells, stronger effect = higher value;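 note: cells exposed for 96 hours before readout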
# [3] = CRL2098 osteosarcoma cell growth inhibition, synergistic combos for chromothripsis tumors, BGB or cisplatin IC20 combos (AID 1671454); settings: CRL2098 osteosarcoma cells, drug combinations, stronger effect = higher value;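 note: cells exposed for 96 h before readout; 0% = vehicle DMSO and 100% = killing by high DMSO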
# [4] = HD-MB03 medulloblastoma cell growth inhibition, synergistic combos for chromothripsis tumors, BGB or cisplatin IC20 combos (AID 1671455; in the data active = inhibition above about 83%;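 note: 0% = vehicle DMSO and 100% = high DMSO as cytotoxic control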); settings: HD-MB03 medulloblastoma cells, stronger effect = higher value
# [5] = UWB1.289 ovarian carcinoma cell growth inhibition, synergistic combos for chromothripsis tumors, BGB or cisplatin combos (AID 1671456); settings: UWB1.289 ovarian carcinoma cells, stronger effect = higher value;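 note: cells exposed to compound for four days; 0% = vehicle DMSO and 100% = killing by high DMSO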
# [6] = LFS_MB_2R medulloblastoma cell growth inhibition, synergistic combos for chromothripsis tumors, cisplatin combos (AID 1671457); settings: LFS_MB_2R medulloblastoma cells, stronger effect = higher value;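 note: cells exposed to compound for four days before readout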
# [7] = UWB1.289_BRCA1 ovarian cancer growth, cell-based, BGB or cisplatin combinations (AID 1671459); settings: UWB1.289 BRCA1 ovarian carcinoma, drug combinations, stronger effect = higher value
# [8] = human astrocyte viability loss, single and combined drugs, cytotoxicity control for chromothriptic childhood tumor combination screen, cell-based, BGB or cisplatin IC20 combos (AID 1671460); settings: Human astrocytes, drug combinations, stronger effect = higher value;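 note: cells exposed to compounds for 96 hours before viability readout; 0% = vehicle and 100% = killing control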
# [9] = growth inhibition of CRL1545 osteosarcoma cells, cell-based, cisplatin and BGB IC20 combos (AID 1671464); settings: stronger effect = higher value;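 note: cells exposed to compound for 96 hours before readout; 0% = vehicle DMSO and 100% = high DMSO killing control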
# [10] = system: Hepatitis C virus NS3 helicase; assay: HCV NS3 helicase inhibitors, primary screen, biochemical, fluorescence polarization, LOPAC1280 library (AID 687035; in the data active = inhibition above about 37%); settings: Purified HCV NS3 helicase, Cy5-dT15 ssDNA binding fluorescence polarization; stronger effect = higher value; concentration not given here
# [11] = Cy5 fluorescence quenching or enhancement artefacts, artefact control for HCV NS3 helicase inhibitor project, biochemical, LOPAC1280 (AID 687037; call rule not given here); settings: Cy5-DNA-NS3h complex fluorescence interference counterscreen
# [12] = phospholipid biosynthesis inhibitors in animal cells, primary screen, cell-based, LOPAC library, screen 4 (AID 1347384; call rule not given here); settings: phospholipid biosynthesis inhibition screen, at 10 µM
# [13] = viability rescue of complex I mutant cybrids, primary screen, cell-based, galactose medium, ATP luminescence (AID 1645843;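 active = z-score of at least 1.8 in each of two replicates, scored against plate mean and spread of sample wells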;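 note: positive z means more ATP and so rescue of galactose-driven cybrid death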); settings: complex I mutant cybrid cells, 72 h, stronger effect = higher value
# [14] = hESC survival regulators, cell-based (AID 493140; call rule not given here;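 note: cells exposed to compounds for four days before counting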); settings: human embryonic stem cell survival screen; stronger effect = higher value
# [15] = liver-stage malaria parasite growth inhibition, primary screen, cell-based, HepG2, luciferase luminescence, HepG2 viability (AID 624349; in the data active = parasite load remaining mostly below about 12%, no sharp cut-off; inactive = mostly above about 10%;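 note: 100% = mean of DMSO negative control wells on the same plate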); settings: P. berghei liver stage in HepG2, luciferase luminescence, concentration not given here; parasite load remaining: stronger effect = lower value; viability: measured here: HepG2 viability without parasites
# [16] = biological target: Mitogen-activated protein kinase 7 (Homo sapiens) (UniProt Q13164); assay: ERK5 transactivation activators in reporter cells, primary screen, cell-based, HTS (AID 1508626;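 active = luciferase signal above three times the same-plate solvent-only control wells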;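 note: luciferase driven by Gal4-ERK5 fusion binding five Gal4 sites before minimal TATA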); settings: HeLa Gal4-ERK5 transactivation, 18 h, at 5 µM, stronger effect = higher value
# [17] = measured here: combination with BGB IC40, at 0.05 µM
# [18] = measured here: combination with cisplatin, at 0.5 µM
# [19] = measured here: combination with cisplatin, at 5 µM
# [20] = measured here: combination with BGB at IC20, at 0.5 µM
# [21] = measured here: combination with cisplatin at IC20, at 0.5 µM
# [22] = measured here: combo with BGB at IC20, at 0.5 µM
# [23] = measured here: combo with cisplatin at IC20, at 0.5 µM
# [24] = measured here: inhibition with BGB combination, at 0.05 µM
# [25] = measured here: inhibition with cisplatin combination, at 0.05 µM
# [26] = BGB combination, concentration series, at 5 µM
# [27] = cisplatin combination, concentration series, at 5 µM
# [28] = measured here: combo with BGB IC20, at 0.5 µM
# [29] = measured here: combo with cisplatin IC20, at 0.5 µM
# [30] = measured here: with BGB IC20 combination, at 0.5 µM
# [31] = measured here: with cisplatin IC20 combination, at 0.5 µM
# Chain of Mitogen-activated protein kinase 7 (Homo sapiens) (Q13164 whole entry, looked up, the tested form may be a part): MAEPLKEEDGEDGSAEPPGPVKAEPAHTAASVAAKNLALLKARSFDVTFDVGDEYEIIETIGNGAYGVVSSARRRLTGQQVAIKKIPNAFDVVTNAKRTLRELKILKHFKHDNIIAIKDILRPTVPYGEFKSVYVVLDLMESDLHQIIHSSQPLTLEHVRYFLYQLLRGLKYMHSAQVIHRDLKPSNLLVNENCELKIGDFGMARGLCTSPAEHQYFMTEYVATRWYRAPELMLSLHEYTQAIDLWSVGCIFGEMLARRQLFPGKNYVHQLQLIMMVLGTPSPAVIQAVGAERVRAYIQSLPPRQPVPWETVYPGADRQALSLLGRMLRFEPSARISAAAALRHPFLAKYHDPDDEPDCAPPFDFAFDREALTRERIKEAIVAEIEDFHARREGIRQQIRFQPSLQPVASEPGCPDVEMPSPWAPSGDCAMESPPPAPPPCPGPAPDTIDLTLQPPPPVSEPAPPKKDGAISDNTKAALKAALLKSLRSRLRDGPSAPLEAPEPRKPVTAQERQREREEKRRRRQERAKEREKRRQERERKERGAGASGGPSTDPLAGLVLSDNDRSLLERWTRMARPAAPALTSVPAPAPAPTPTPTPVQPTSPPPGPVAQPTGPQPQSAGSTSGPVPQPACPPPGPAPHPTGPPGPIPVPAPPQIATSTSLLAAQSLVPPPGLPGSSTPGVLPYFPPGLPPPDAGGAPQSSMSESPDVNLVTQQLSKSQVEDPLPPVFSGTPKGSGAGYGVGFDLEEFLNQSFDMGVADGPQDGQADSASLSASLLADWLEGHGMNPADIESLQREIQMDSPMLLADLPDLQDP
compound,measurement,setting,value
NC(=O)c1ccc(N(C(N)=O)c2c(F)cccc2F)nc1-c1ccc(F)cc1F,liver cell % of control,[1],98.2% and 93.2% and 92%
same,parasite % of control,[1],55.7% (inactive) and 44.1% (inactive) and 51.8% (inactive)
O=c1cc(N2CCOCC2)oc2c(-c3cccc4c3sc3ccccc34)cccc12,inhibition,[2]; at 0.5 µM,-39.7% (inactive)
same,inhibition,[2]; [17],-46.9%
same,inhibition,[2]; [18],-75.1%
same,inhibition,[2]; [19],-3.55%
same,inhibition,[3]; at 0.5 µM,-62.4% (inactive)
same,inhibition,[3]; [20],-46.6%
same,inhibition,[3]; [21],-92%
same,inhibition,[4]; at 0.5 µM,0.79% (inactive)
same,inhibition,[4]; [22],-1.46%
same,inhibition,[4]; [23],11.5%
same,inhibition,[5]; at 0.5 µM,-12.2% (inactive)
same,inhibition,[5]; [24],-24%
same,inhibition,[5]; [25],-24.1%
same,inhibition,[6]; at 0.5 µM,-22.4% (inactive)
same,inhibition,[6]; [18],-18.6%
same,inhibition,[6]; [19],-3.32%
same,inhibition,[7]; [26],44.6%
same,inhibition,[7]; at 0.5 µM,-11.7% (inactive)
same,inhibition,[7]; [27],12.1%
same,inhibition,[8]; at 0.5 µM,9.11% (inactive)
same,inhibition,[8]; [28],7.86%
same,inhibition,[8]; [29],13%
same,inhibition,[9]; at 0.5 µM,17.1% (inactive)
same,inhibition,[9]; [30],-25.4%
same,inhibition,[9]; [31],37.3%
same,inhibition,"[9]; single agent, at 0.05 µM",-18.4%
same,inhibition,"[9]; single agent, at 5 µM",-71.2%
COc1cc2c(cc1OC)C1CC(=O)C(CC(C)C)CN1CC2 (stereo not given),inhibition,[10],-3% (inactive)
same,fluorescence ratio (interference),[11],1 (inactive)
same,outcome,[12],inactive
same,z-score,[13],0.245 (inactive)
Nc1ncnc2c1c(-c1cnc3[nH]ccc3c1)nn2C1CCCC1,inhibition,[2]; at 0.5 µM,-19.1% (inactive)
same,inhibition,[2]; [17],-13.7%
same,inhibition,[2]; [18],-26.5%
same,inhibition,[2]; [19],69.1%
same,inhibition,[3]; at 0.5 µM,25.4% (inactive)
same,inhibition,[3]; [20],3.06%
same,inhibition,[3]; [21],36.8%
same,inhibition,[4]; at 0.5 µM,28.9% (inactive)
same,inhibition,[4]; [22],13%
same,inhibition,[4]; [23],41.5%
same,inhibition,[5]; at 0.5 µM,28.7% (inactive)
same,inhibition,[5]; [24],-4.92%
same,inhibition,[5]; [25],-7.06%
same,inhibition,[6]; at 0.5 µM,-21.4% (inactive)
same,inhibition,[6]; [18],-27.2%
same,inhibition,[6]; [19],59%
same,inhibition,[7]; [26],98.9%
same,inhibition,[7]; at 0.5 µM,22.9% (inactive)
same,inhibition,[7]; [27],106%
same,inhibition,[8]; at 0.5 µM,53.4% (inactive)
same,inhibition,[8]; [28],55.9%
same,inhibition,[8]; [29],46%
same,inhibition,[9]; at 0.5 µM,-8.52% (inactive)
same,inhibition,[9]; [30],-19%
same,inhibition,[9]; [31],-4.93%
same,inhibition,"[9]; single agent, at 0.05 µM",-24.4%
same,inhibition,"[9]; single agent, at 5 µM",98.2%
C=C1C(=O)O[C@@H]2[C@H]3O[C@]3(C)CC/C=C(\C)CC[C@@H]12,survival,[14],0.167 (inactive)
same,parasite load remaining,[15],-0.555% (active) and 48% (inactive)
same,viability,[15],117% and 76.6%
same,luciferase signal,[16],92 AU (inactive)
CCOC(=O)N1CCN(/[N+]([O-])=N/Oc2ccc([N+](=O)[O-])cc2[N+](=O)[O-])CC1,outcome,[12],inactive
same,z-score,[13],-0.95 (inactive)
CC[C@H](CC[C@@H](C)[C@H]1CC[C@H]2[C@@H]3CC=C4C[C@@H](O)CC[C@]4(C)[C@H]3CC[C@]12C)C(C)C,survival,[14],9.58 (inactive)
same,parasite load remaining,[15],99.6% (inactive)
same,viability,[15],72.8%
same,luciferase signal,[16],32 AU (inactive)
Clc1ccc(C(c2ccc(Cl)cc2)n2cc[n+](CC(OCc3ccc(Cl)cc3Cl)c3ccc(Cl)cc3Cl)c2)cc1 (stereo not given),outcome,[12],inactive
Cc1ccc(O)c(C(CCN(C(C)C)C(C)C)c2ccccc2)c1 (stereo not given),parasite load remaining,[15],53.2% (inactive)
same,viability,[15],96.6%
same,z-score,[13],-0.5 (inactive)
CC(=O)Nc1nc(C)c(-c2ccc(Cl)c(S(=O)(=O)NCCO)c2)s1,inhibition,[2]; at 0.5 µM,1.54% (inactive)
same,inhibition,[2]; [17],-12.3%
same,inhibition,[2]; [18],15.7%
same,inhibition,[2]; [19],14.2%
same,inhibition,[3]; at 0.5 µM,17% (inactive)
same,inhibition,[3]; [20],5.45%
same,inhibition,[3]; [21],52.4%
same,inhibition,[4]; at 0.5 µM,14.3% (inactive)
same,inhibition,[4]; [22],17.8%
same,inhibition,[4]; [23],10.3%
same,inhibition,[5]; at 0.5 µM,10.9% (inactive)
same,inhibition,[5]; [24],10.4%
same,inhibition,[5]; [25],1.8%
same,inhibition,[6]; at 0.5 µM,9.32% (inactive)
same,inhibition,[6]; [18],10.4%
same,inhibition,[6]; [19],43.2%
same,inhibition,[7]; [26],22.7%
same,inhibition,[7]; at 0.5 µM,6.36% (inactive)
same,inhibition,[7]; [27],12.2%
same,inhibition,[8]; at 0.5 µM,23.1% (inactive)
same,inhibition,[8]; [28],23.7%
same,inhibition,[8]; [29],25.1%
same,inhibition,[9]; at 0.5 µM,-8.22% (inactive)
same,inhibition,[9]; [30],-13.7%
same,inhibition,[9]; [31],-7.2%
same,inhibition,"[9]; single agent, at 0.05 µM",-0.058%
same,inhibition,"[9]; single agent, at 5 µM",1.73%
C#Cc1cccc(Nc2ncnc3cc(OC)c(OCCCCCCC(=O)NO)cc23)c1,inhibition,[2]; at 0.5 µM,72.7% (inactive) and 57.9% (inactive)
same,inhibition,[2]; [17],-16.6% and -26.1%
same,inhibition,[2]; [18],88.8% and 73.7%
same,inhibition,[2]; [19],101% and 99%
same,inhibition,[3]; at 0.5 µM,-70.6% (inactive) and -57.7% (inactive)
same,inhibition,[3]; [20],-40.2% and -108%
same,inhibition,[3]; [21],-130% and -17.7%
same,inhibition,[4]; at 0.5 µM,45.5% (inactive) and 17.9% (inactive)
same,inhibition,[4]; [22],34.3% and 16.8%
same,inhibition,[4]; [23],84.2% and 39.1%
same,inhibition,[5]; at 0.5 µM,58.9% (inactive) and 21.7% (inactive)
same,inhibition,[5]; [24],-23% and -18.1%
same,inhibition,[5]; [25],7.84% and -0.343%
same,inhibition,[6]; at 0.5 µM,80.6% (active) and 5.75% (inactive)
same,inhibition,[6]; [18],96% and 17.9%
same,inhibition,[6]; [19],99.8% and 105%
same,inhibition,[7]; [26],108% and 106%
same,inhibition,[7]; at 0.5 µM,64.7% (inactive) and 19.7% (inactive)
same,inhibition,[7]; [27],128% and 122%
same,inhibition,[8]; at 0.5 µM,63.5% (inactive) and 39.1% (inactive)
same,inhibition,[8]; [28],58% and 34.9%
same,inhibition,[8]; [29],64.7% and 42.3%
same,inhibition,[9]; at 0.5 µM,34.3% (inactive) and 15.2% (inactive)
same,inhibition,[9]; [30],17.9% and 26.4%
same,inhibition,[9]; [31],41.6% and 7.54%
same,inhibition,"[9]; single agent, at 0.05 µM",-39.2% and -32.8%
same,inhibition,"[9]; single agent, at 5 µM",97.8% and 92.8%
CC(C)(O)c1cc2nc(-c3cnc(N)nc3)nc(N3CCOCC3)c2s1,liver cell % of control,[1],68.4% and 67.7% and 82.5%
same,parasite % of control,[1],539% (inactive) and 545% (inactive) and 563% (inactive)

# From PubChem BioAssay
